Inconclusive results are not listed. Unless noted, calls come from the whole dose curve; as a rule, active = well fitted curve in either direction with a large enough effect (not every such curve was filed as active); inconclusive = small, poorly fitted or top-dose-only effect, or another doubt; inactive = flat fitted curve, though single readings scatter.
Legend:
[1] = AP1 Signaling Pathway (AID 357); details: ME-180 AP-1-bla reporter, EGF-induced, beta-lactamase ratio, 5 h; at 17.2 µM (top of the series) unless noted;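 note: ME-180 reporter cells stimulated with EGF at its EC50 level; % is set by controls: 0 for no effect and ±100 for the full control effect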
Summary of the method: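 Modulation of EGF-driven AP-1 transcription was assessed with a beta-lactamase reporter in ME-180 cells. Compound and EC50 EGF were co-incubated 5 hours at 37 °C before 2.5-hour CCF4 loading at room temperature and dual-emission reading.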

[2] = Stat Signaling Pathway (AID 446); details: ME-180 SIE beta-lactamase reporter, IL-6 stimulated, 5 h; at 17.2 µM (top of the series) unless noted;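 note: ME-180 cervical cancer cells given 40 pM IL-6 alongside compound; SIE-controlled beta-lactamase reporter measured as 460/530 nm FRET emission ratio; % is set by controls: 0 for no effect and ±100 for the full control effect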
Summary of the method: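 Screening format detects activators and inhibitors alike: ME-180 SIE-bla cells stimulated at 40 pM IL-6 for 5 hrs with compound, then dual-emission beta-lactamase read at 405 nm excitation.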

[3] = biological target: Glucocorticoid receptor (Homo sapiens) (UniProt P04150); experiment: GR-GFP Redistribution (AID 450;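 active = compounds whose dose series gives a full or clear partial fitted curve of increased nuclear translocation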; note: potency is the fitted concentration of half-maximal effect)
Sequence of Glucocorticoid receptor (Homo sapiens) (P04150 whole entry, looked up): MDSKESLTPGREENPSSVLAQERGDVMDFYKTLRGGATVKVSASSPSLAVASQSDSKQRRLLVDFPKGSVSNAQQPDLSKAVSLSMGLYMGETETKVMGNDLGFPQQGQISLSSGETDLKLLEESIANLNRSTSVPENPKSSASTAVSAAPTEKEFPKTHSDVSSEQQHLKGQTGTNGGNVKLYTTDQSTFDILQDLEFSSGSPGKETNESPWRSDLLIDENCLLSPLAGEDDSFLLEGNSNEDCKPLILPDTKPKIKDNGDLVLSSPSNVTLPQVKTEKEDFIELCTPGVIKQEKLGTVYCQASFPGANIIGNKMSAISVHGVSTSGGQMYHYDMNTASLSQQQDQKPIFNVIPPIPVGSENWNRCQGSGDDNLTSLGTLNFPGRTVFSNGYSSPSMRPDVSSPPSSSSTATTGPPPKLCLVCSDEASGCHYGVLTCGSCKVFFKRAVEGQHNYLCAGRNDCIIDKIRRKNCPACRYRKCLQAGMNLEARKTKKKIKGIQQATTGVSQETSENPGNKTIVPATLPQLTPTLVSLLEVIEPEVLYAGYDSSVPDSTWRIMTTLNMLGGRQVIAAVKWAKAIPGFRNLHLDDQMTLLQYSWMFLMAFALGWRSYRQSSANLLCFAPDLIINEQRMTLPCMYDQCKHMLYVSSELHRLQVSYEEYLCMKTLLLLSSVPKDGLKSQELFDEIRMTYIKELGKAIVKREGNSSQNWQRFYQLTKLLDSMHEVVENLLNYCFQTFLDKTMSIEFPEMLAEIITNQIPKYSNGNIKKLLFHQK

CCOC(=O)/C(C#N)=C1\Nc2ccccc2N=C1N(CC(C)C)CC(C)C
inactive: activity change, negative = inhibition [1] 11.2% | activity, negative = inhibition [2] -4.73% | Potency [3] > 20.6 µM

O=C(NCc1cccnc1)/C(=N\O)c1ccccc1
inactive: activity change, negative = inhibition [1] -8.53% | activity, negative = inhibition [2] 0.749% | Potency [3] > 20.6 µM

CSC1=Nc2sc3c(c2C2=NCCN12)CC(C)(C)OC3
inactive: activity change, negative = inhibition [1] 26% | activity, negative = inhibition [2] 14.3% | Potency [3] > 20.6 µM

CC(C)(C)c1cccc(/C=N/O)c1O
inactive: activity change, negative = inhibition [1] -17.8% | activity, negative = inhibition [2] -5.38% | Potency [3] > 20.6 µM

COc1ccc(/C(O)=C2\C(=O)C(=O)N(c3cc(C)on3)C2c2ccccc2OC)cc1C (centres undefined)
inactive: activity change, negative = inhibition [1] -17.1% | activity, negative = inhibition [2] -23.5% | Potency [3] > 20.6 µM

COc1cccc(CNc2ccc(Br)cn2)c1O
inactive: activity change, negative = inhibition [1] -25.3% | activity, negative = inhibition [2] -14.6% | Potency [3] > 20.6 µM

Cc1cc(N2C(=O)C(=O)/C(=C(/O)c3ccccc3)C2c2cccc(Br)c2)no1 (centres undefined)
inactive: activity change, negative = inhibition [1] -11.1% | activity, negative = inhibition [2] -23.1% | Potency [3] > 20.6 µM

N#Cc1nc(COc2ccc(Cl)cc2)oc1N1CCN(Cc2ccccc2)CC1
inactive: activity change, negative = inhibition [1] -16.3% | activity, negative = inhibition [2] 4.41% | Potency [3] > 20.6 µM

CC1(C)CC(=O)C(C=NCCN2CCN(CCc3ccccc3)CC2)=C(O)C1
inactive: activity change, negative = inhibition [1] 2.91% | activity, negative = inhibition [2] -3.07% | Potency [3] > 20.6 µM

CC(C)C(=O)N1CCN(c2nc(-c3ccccc3)c3c(c2C#N)CCCC3)CC1
inactive: activity change, negative = inhibition [1] -14.8% | activity, negative = inhibition [2] -9.28% | Potency [3] > 20.6 µM

CCCn1c(SCC#N)nc2c(c1=O)C1(CCCC1)Cc1ccccc1-2
inactive: activity change, negative = inhibition [1] 13.8% | activity, negative = inhibition [2] 2.26% | Potency [3] > 20.6 µM

Cc1ccc(S(=O)(=O)NCC(=O)OCN2C(=O)c3ccccc3C2=O)cc1
inactive: activity change, negative = inhibition [1] 2.06% | activity, negative = inhibition [2] 9.1% | Potency [3] > 20.6 µM

COC(=O)c1ccc(Oc2nc3ccccc3n3c(C)nnc23)cc1
inactive: activity change, negative = inhibition [1] 13% | activity, negative = inhibition [2] 4.74% | Potency [3] > 20.6 µM

CCCCCCCCCCCCCCCC(O)C(N)CO (centres undefined)
inactive: activity change, negative = inhibition [1] -23.5% | activity, negative = inhibition [2] 7.16% | Potency [3] > 20.6 µM

CNC(=O)CC(C(=O)O)c1ccc(OC(C)C)cc1 (centres undefined)
inactive: activity change, negative = inhibition [1] 5.59% | activity, negative = inhibition [2] 5.76% | Potency [3] > 20.6 µM

C=CCN(CC=C)c1nc2ccccc2nc1C(C#N)C(=O)OC(C)C (centres undefined)
inactive: activity change, negative = inhibition [1] -13.3% | activity, negative = inhibition [2] -28.3% | Potency [3] > 20.6 µM

COc1cccc(-c2nc(NCCN3CCOCC3)c3ccccc3n2)c1O
inactive: activity change, negative = inhibition [1] -15.3% | activity, negative = inhibition [2] 6.04% | Potency [3] > 20.6 µM

COc1cc(-c2nn3c(-c4cccnc4)nnc3s2)cc(OC)c1OC
inactive: activity change, negative = inhibition [1] -0.374% | activity, negative = inhibition [2] -7.44% | Potency [3] > 20.6 µM

COC(=O)CC1=C(C(=O)OC)C(c2ccc3c(c2Cl)OCO3)C(C#N)=C(N)O1 (centres undefined)
inactive: activity change, negative = inhibition [1] 29.4% | activity, negative = inhibition [2] 14.3% | Potency [3] > 20.6 µM

O=c1/c(=C\c2cccn2-c2ccccc2)sc2nc3ccccc3n12
inactive: activity change, negative = inhibition [1] 2.64% | activity, negative = inhibition [2] 14.8% | Potency [3] > 20.6 µM

Cc1cc(C)n(-c2nnc(C)n2/N=C/c2ccccc2F)n1
inactive: activity change, negative = inhibition [1] 8.65% | activity, negative = inhibition [2] 18% | Potency [3] > 20.6 µM

CCCOc1cccc(CN2CCCCC2c2cccnc2)c1 (centres undefined)
inactive: activity change, negative = inhibition [1] 0.284% | activity, negative = inhibition [2] 0.49% | Potency [3] > 20.6 µM

Cc1cc(=O)n2[nH]cnc2n1
inactive: activity change, negative = inhibition [1] 14.3% | activity, negative = inhibition [2] 13.7% | Potency [3] > 20.6 µM

Cc1ccc(-n2ncc3c(NCCCOC(C)C)ncnc32)c(C)c1
inactive: activity change, negative = inhibition [1] -18.8% | activity, negative = inhibition [2] -8.86% | Potency [3] > 20.6 µM

CCOC(=O)c1nc(N)c(C(=O)OCC)[nH]1
inactive: activity change, negative = inhibition [1] 8.92% | activity, negative = inhibition [2] 6.9% | Potency [3] > 20.6 µM

CC(C)c1nc(NCC2CCCO2)c(C#N)c2c1COC(C)(C)C2 (centres undefined)
inactive: activity change, negative = inhibition [1] -26.1% | activity, negative = inhibition [2] -3.72% | Potency [3] > 20.6 µM

Cc1cc(=O)oc2c(CN3CCC(C)CC3)c(O)c(Cl)cc12
inactive: activity change, negative = inhibition [1] 22.4% | activity, negative = inhibition [2] 7.86% | Potency [3] > 20.6 µM

CCCCCCn1cc(C(=O)O)c(=O)c2ccccc21
inactive: activity change, negative = inhibition [1] -9% | activity, negative = inhibition [2] 8.19% | Potency [3] > 20.6 µM

CC1(C)Cc2c(sc3nc(SCC#N)n(C4CCCCC4)c(=O)c23)CO1
inactive: activity change, negative = inhibition [1] 1.9% | activity, negative = inhibition [2] 10% | Potency [3] > 20.6 µM

CCOC(=O)C1=C(N)c2ccccc2CC1C(C)C (centres undefined)
inactive: activity change, negative = inhibition [1] -3.93% | activity, negative = inhibition [2] -8.13% | Potency [3] > 20.6 µM

COc1cccc(C(=O)OCCN(C)C(C)(C)C)c1
inactive: activity change, negative = inhibition [1] 2.79% | activity, negative = inhibition [2] 3.74% | Potency [3] > 20.6 µM

C1CCCN(CCCCN2CCCCCC2)CC1
inactive: activity change, negative = inhibition [1] 3.84% | activity, negative = inhibition [2] 16% | Potency [3] > 20.6 µM

Cn1nnnc1-c1cc(Br)ccc1NC(=O)c1ccccc1
inactive: activity change, negative = inhibition [1] 28.6% | activity, negative = inhibition [2] 24.3% | Potency [3] > 20.6 µM

COc1ccc(CN(C#N)c2nc(SC)nc(N(C)C)n2)cc1
inactive: activity change, negative = inhibition [1] -3.69% | activity, negative = inhibition [2] 2.92% | Potency [3] > 20.6 µM

CCCCNC1=C(Br)C(=O)CC(C)(C)C1
inactive: activity change, negative = inhibition [1] 4.07% | activity, negative = inhibition [2] -6.99% | Potency [3] > 20.6 µM

Cc1ccc(Cn2ncc3c(N4CCN(Cc5ccc(Cl)cc5)CC4)ncnc32)cc1
inactive: activity change, negative = inhibition [1] -8.19% | activity, negative = inhibition [2] -14.5% | Potency [3] > 20.6 µM

CN=C(c1ccco1)n1c(=S)nc(-c2ccco2)n(C)c1=S
inactive: activity change, negative = inhibition [1] 10.9% | activity, negative = inhibition [2] 15.6% | Potency [3] > 20.6 µM

Nc1ccc2oc(-c3cc(Br)ccc3Cl)nc2c1
inactive: activity change, negative = inhibition [1] -29.4% | activity, negative = inhibition [2] 0.658% | Potency [3] > 20.6 µM

CCCCN(CCCC)C(=O)CSc1nnc2n(C)c(=O)c3c4c(sc3n12)CCCC4
inactive: activity change, negative = inhibition [1] -8.91% | activity, negative = inhibition [2] -16.8% | Potency [3] > 20.6 µM

CCN(CC)Cc1cc(C(C)=O)ccc1OCC(C)C
inactive: activity change, negative = inhibition [1] 23.1% | activity, negative = inhibition [2] 13.1% | Potency [3] > 20.6 µM

CCCOc1ccc(C(C)=O)cc1CSCCC#N
inactive: activity change, negative = inhibition [1] -12.7% | activity, negative = inhibition [2] 85.5% | Potency [3] > 20.6 µM

Nc1c(C(=O)NCC2CCCO2)c2nc3ccccc3nc2n1/N=C/c1ccncc1 (centres undefined)
inactive: activity change, negative = inhibition [1] -7.06% | activity, negative = inhibition [2] -9.64% | Potency [3] > 20.6 µM

Cc1c(O)c(CN2CCCCC2)cc2c3c(c(=O)oc12)CCC3
inactive: activity change, negative = inhibition [1] 6.76% | activity, negative = inhibition [2] -1.68% | Potency [3] > 20.6 µM

CCCSc1nc(N2CCOCC2)c2c(c1C#N)CCCC2
inactive: activity change, negative = inhibition [1] 20.8% | activity, negative = inhibition [2] -3.09% | Potency [3] > 20.6 µM

CC(C)c1nc(NCCN2CCOCC2)c(C#N)c2c1COC(C)(C)C2
inactive: activity change, negative = inhibition [1] -27% | activity, negative = inhibition [2] -1.06% | Potency [3] > 20.6 µM

CCN1CC2=C(OC(N)=C(C#N)C2c2ccccc2)/C(=C\c2ccccc2)C1 (centres undefined)
inactive: activity change, negative = inhibition [1] -16.4% | activity, negative = inhibition [2] -29.2% | Potency [3] > 20.6 µM

Cc1nnc(C)n1/N=C/c1cc(Br)cc(Br)c1O
inactive: activity change, negative = inhibition [1] -5.92% | activity, negative = inhibition [2] -19.2% | Potency [3] > 20.6 µM

Cc1nc2c(c(=O)n1CC1CCCO1)c1nc3ccccc3nc1n2Cc1ccc2c(c1)OCO2 (centres undefined)
inactive: activity change, negative = inhibition [1] 1.65% | activity, negative = inhibition [2] -13.4% | Potency [3] > 20.6 µM

CCn1c(SCC(=O)N2CCOCC2)nc2sc3c(c2c1=O)CCCC3
inactive: activity change, negative = inhibition [1] -8.7% | activity, negative = inhibition [2] -6.44% | Potency [3] > 20.6 µM

COC(=O)CSc1nc(-c2cccs2)ccc1C#N
inactive: activity change, negative = inhibition [1] -2.59% | activity, negative = inhibition [2] -2.18% | Potency [3] > 20.6 µM

CCO/C(C)=N/n1c2nc3ccccc3nc2c2c(=O)n(Cc3ccccc3Cl)c(C)nc21
inactive: activity change, negative = inhibition [1] -30% | activity, negative = inhibition [2] -8.13% | Potency [3] > 20.6 µM

CCOC(=O)c1[nH]c2cc(OC)c(OC)cc2c1NC(=O)C(C)N1CCN(Cc2ccccc2)CC1 (centres undefined)
inactive: activity change, negative = inhibition [1] -21.5% | activity, negative = inhibition [2] -4.92% | Potency [3] > 20.6 µM

Cn1c(=O)c2c(nc(SCCN3CCCCC3)n2Cc2ccc(Cl)cc2)n(C)c1=O
inactive: activity change, negative = inhibition [1] 11.2% | activity, negative = inhibition [2] -9.94% | Potency [3] > 20.6 µM

Cc1ccc(SCc2c(C#N)c3ccccc3n2C)cc1
inactive: activity change, negative = inhibition [1] -29.6% | activity, negative = inhibition [2] -15.3% | Potency [3] > 20.6 µM

O=C(NCc1ccco1)c1cnn2c(C(F)(F)F)cc(-c3ccco3)nc12
inactive: activity change, negative = inhibition [1] -3.32% | activity, negative = inhibition [2] 10.1% | Potency [3] > 20.6 µM

CN(C)c1nc2sc3c(c2c(=O)n1C)CC(C)(C)OC3
inactive: activity change, negative = inhibition [1] -6.89% | activity, negative = inhibition [2] 10.9% | Potency [3] > 20.6 µM

COc1cc2c(C(=O)N3CCN(c4ccccc4)CC3)c(C)oc2cc1Br
inactive: activity change, negative = inhibition [1] 3.59% | activity, negative = inhibition [2] -12.8% | Potency [3] > 20.6 µM

CC1(C)Cc2nc(NCCCO)c(C#N)cc2CO1
inactive: activity change, negative = inhibition [1] -6.96% | activity, negative = inhibition [2] 7.31% | Potency [3] > 20.6 µM

From PubChem BioAssay (NCATS)
